About 79,000 compounds went through this panel and 15% of them were active in at least one assay; those are over-represented in the sample as a whole. Unmarked numbers belong to inactive results. The source made the active and inactive calls. Cut-off read from the data, not from the text of the source: active = growth inhibition above about 70%; inactive = the rest.
Assays:
[1] = NCI Yeast Anticancer Drug Screen. Data for the rad50 strain (AID 155);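 note: 0% = growth of vehicle-only cultures of the same strain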; settings: S. cerevisiae rad50 strain growth inhibition, active compounds read high
Summary of the method: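 Relative growth inhibition (compound vs vehicle) was measured in yeast with a defined repair-gene alteration.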

[2] = NCI Yeast Anticancer Drug Screen. Data for the mec2-1 strain (AID 157); settings: S. cerevisiae mec2-1 strain, active compounds read high
Summary of the method: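 Cells of the genetically defined mec2-1 yeast strain are incubated with test compound. Inhibition of growth is calculated against vehicle-treated controls.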

[3] = NCI Yeast Anticancer Drug Screen. Data for the sgs1 mgt1 strain (AID 161);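 note: 0% = growth of cultures given vehicle only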; settings: S. cerevisiae sgs1 mgt1 strain, active compounds read high
Summary of the method: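 Mutant yeast exposed to compound; growth scored against vehicle-only wells.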

[4] = NCI Yeast Anticancer Drug Screen. Data for the cln2 rad14 strain (AID 165);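 note: 0% = growth equal to vehicle treated cultures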; settings: S. cerevisiae cln2 rad14 strain, active compounds read high
Summary of the method: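 The screen exposed genetically defined yeast (cln2 rad14) to test compounds and scored growth inhibition relative to vehicle-treated controls.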

[5] = NCI Yeast Anticancer Drug Screen. Data for the bub3 strain (AID 167); settings: S. cerevisiae bub3 mutant strain, active compounds read high
Summary of the method: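 Screening used yeast with an engineered genetic alteration affecting cell cycle control. Compound-exposed cultures were compared with vehicle cultures, and reduced growth was taken as inhibition.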

[6] = NCI Yeast Anticancer Drug Screen. Data for the mlh1 rad18 strain (AID 175); settings: S. cerevisiae mlh1 rad18 strain growth inhibition, active compounds read high
Summary of the method: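 Compound-treated yeast growth, normalised to vehicle controls. Strain bears defined DNA repair mutations.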

[7] = at 5.0 µM (retest, dose inferred, filed as 0.5)
[8] = at 50.0 µM (retest, dose inferred, filed as 5.0)

Row | SMILES | growth inhibition [1, 7] | growth inhibition [1, 8] | growth inhibition ([1]; at 50.0 µM) | growth inhibition [2, 7] | growth inhibition [2, 8] | growth inhibition ([2]; at 50.0 µM) | growth inhibition [3, 7] | growth inhibition [3, 8] | growth inhibition ([3]; at 50.0 µM) | growth inhibition [4, 7] | growth inhibition [4, 8] | growth inhibition ([4]; at 50.0 µM) | growth inhibition [5, 7] | growth inhibition [5, 8] | growth inhibition ([5]; at 50.0 µM) | growth inhibition [6, 7] | growth inhibition [6, 8] | growth inhibition ([6]; at 50.0 µM)
1 | CC(C)CC(C)(c1ccc(O)cc1)c1ccc(O)cc1 | 81% (active) | 98% (active) | 92% (active) | 78% (active) | 99% (active) | 93.5% (active) | 99% (active) | 99% (active) | 93.8% (active) | 80% (active) | 99% (active) | 92.6% (active) | 98% (active) | 99% (active) | 92.2% (active) | 68% | 99% (active) | 92.3% (active)
2 | Cc1cc(CCN)c(C)c2c1oc1ccccc12 | -9% | 95% (active) | 98.5% (active) | -7% | 88% (active) | 70.2% (active) | -7% | 99% (active) | 98.8% (active) | -5% | 98% (active) | 62.8% | -22% | 96% (active) | 93% (active) | -6% | 98% (active) | 98.6% (active)
3 | [pH]1p2[pH]p3p1p3[pH]2.c1cc[c]([Ge]([c]2ccccc2)[c]2ccccc2)cc1.c1cc[c]([Ge]([c]2ccccc2)[c]2ccccc2)cc1.c1cc[c]([Ge]([c]2ccccc2)[c]2ccccc2)cc1 | 10% | 82% (active) | 2.35% | 20% | 74% (active) | 59.3% | 18% | 78% (active) | 4.75% | 8% | 44% | 37.8% | 9% | 66% | -1% | 19% | 71% (active) | 18.4%
4 | CCC[CH2][Sn]1([CH2]CCC)[O]CC(Cc2ccccc2)[O]1 (stereo unspecified) | 31% | 96% (active) | 85.5% (active) | 22% | 98% (active) | 90.2% (active) | 54% | 98% (active) | 86.9% (active) | 32% | 95% (active) | 84.7% (active) | 55% | 98% (active) | 89.1% (active) | 39% | 97% (active) | 88.5% (active)
5 | Cc1cc(CCN)c(C)c2c1sc1ccccc12 | 21% | 99% (active) | 99.7% (active) | 92% (active) | 100% (active) | 94.3% (active) | 89% (active) | 100% (active) | 99.7% (active) | 98% (active) | 99% (active) | 89% (active) | 97% (active) | 99% (active) | 95.1% (active) | 81% (active) | 100% (active) | 99.7% (active)
6 | O=[N+]([O-])c1cc(-c2ccccc2)ccc1O | -3% | 10% | 98% (active) | 5% | 12% | 98.7% (active) | -1% | 7% | 97.4% (active) | -3% | 2% | 98% (active) | 0% | -2% | 96.2% (active) | -1% | 7% | 98.8% (active)
7 | Clc1nc(Cl)nc(Nc2ccccc2Cl)n1 | 67% | 96% (active) | 99% (active) | 40% | 97% (active) | 96.7% (active) | 53% | 98% (active) | 98.9% (active) | 21% | 97% (active) | 95.8% (active) | 82% (active) | 99% (active) | 98.6% (active) | 24% | 95% (active) | 97.2% (active)
